Results reported in PubChem BioAssay (NCI).
This is part of a sample that, as a whole, favours compounds with a hit. Of some 83,000 tested, about 20% had one in any assay.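 Plates (96-well) were seeded with cells, treated with compound at one concentration, and incubated for 48 hours before percent growth was determined.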 A number with no mark means an inactive call. Calls of active or inactive are those of the source. The calls were made as follows: active = growth percent below 10; inactive = the rest.

Key:
Test in all cases: NCI-60 one-dose screen, 48 h (100 = growth as untreated, 0 = no growth, -100 = all killed)
Settings in all cases: 10 µM unless noted
NCI-H23 lung = tested on: NCI-H23 lung
NCI-H322M lung = tested on: NCI-H322M lung
HOP-62 NSCLC = tested on: HOP-62 NSCLC
NCI-H460 lung = tested on: NCI-H460 lung
HOP-92 NSCLC = tested on: HOP-92 NSCLC
NCI-H522 lung = tested on: NCI-H522 lung
A549/ATCC NSCLC = tested on: A549/ATCC NSCLC
786-0 renal = tested on: 786-0 renal
COLO 205 colon = tested on: COLO 205 colon
DU-145 prostate = tested on: DU-145 prostate
K-562 leukemia = tested on: K-562 leukemia
MALME-3M melanoma = tested on: MALME-3M melanoma
MDA-MB-231 breast = tested on: MDA-MB-231 breast
RXF 393 renal = tested on: RXF 393 renal
SF-268 CNS = tested on: SF-268 CNS
SF-295 CNS = tested on: SF-295 CNS
SF-539 CNS = tested on: SF-539 CNS
UACC-257 melanoma = tested on: UACC-257 melanoma
M14 melanoma = tested on: M14 melanoma
NCI-H226 lung = tested on: NCI-H226 lung

Row | SMILES | growth (NCI-H23 lung) [%] | growth (NCI-H322M lung) [%] | growth (HOP-62 NSCLC) [%] | growth (NCI-H460 lung) [%] | growth (HOP-92 NSCLC) [%] | growth (NCI-H522 lung) [%] | growth (A549/ATCC NSCLC) [%] | growth (786-0 renal) | growth (COLO 205 colon) | growth (DU-145 prostate) [%] | growth (K-562 leukemia) [%] | growth (MALME-3M melanoma) | growth (MDA-MB-231 breast) | growth (RXF 393 renal) | growth (SF-268 CNS) [%] | growth (SF-295 CNS) | growth (SF-539 CNS) | growth (UACC-257 melanoma) | growth (M14 melanoma) | growth (NCI-H226 lung) [%]
1 | COC[C@H](C)n1c(C2CCOCC2)nc2cnc3cc(-c4c(C)noc4C)c(OC)cc3c21 | 70.4 | 50.4 | 39.8 | 65.2 | 37.1 | 34.4 | 45.6 | 51.6% | 28.9% | 77.5 | 39.1 | 75.7% | 55.4% | 67% | 76.7 | 53.7% | 40.7% | 38.3% | 42.5% | –
2 | CCCCCC(=O)Oc1ccc(/C(=C(\C)c2ccc(OC)cc2)c2ccc(OCCN3CCCCC3)cc2)cc1 | 67.1 | 78.2 | 63.1 | 51.6 | 81.7 | 74.6 | 53.2 | 46.8% | -32.6% (active) | 79.8 | – | 64.3% | 66.1% | 70.2% | 71.1 | 38.9% | 40.8% | 8.72% (active) | -39.2% (active) | –
3 | CN(C)[C@@H]1C(=O)C(C(=O)NCc2nc3[nH]cnc(=S)c3[nH]2)=C(O)[C@@]2(O)C(=O)C3=C(O)c4c(O)cccc4[C@@](C)(O)[C@H]3C[C@@H]12 | 58.7 | 37.9 | 18.4 | 63.8 | 25.2 | 33.3 | 101 | 19.6% | 88% | 42.6 | – | 69.4% | 47.5% | – | 76.1 | 27.1% | 31.8% | – | 9.8% (active) | –
4 | CCCCCCN(CCCCCC)C(=N)c1ccnc2ccccc12 | 72.5 | 76 | 100 | 55.4 | 57.5 | 71.7 | 78.4 | 57% | -74.7% (active) | 85.1 | 16.8 | 76.2% | 58.1% | 70.3% | 83.8 | – | 79.7% | 69.9% | 18.9% | –
5 | COc1cc(-c2nc(C(=O)NCC(=O)NO)nn2-c2ccc(Cl)cc2)cc(OC)c1OC | 97.1 | 118 | 93.6 | 107 | 86.5 | 86.8 | 90.1 | 101% | 103% | 107 | – | 129% | 101% | 107% | 104 | 107% | 96.7% | 86.8% | 101% | –
6 | C=CC(=O)Nc1cccc(-c2nc(SC)nc(Nc3cccc(OC)c3)c2C#N)c1 | 81 | 94.5 | 85.5 | 86 | 29.5 | 58.7 | 57.3 | 62.7% | 93.3% | 54.6 | 54.6 | 77.6% | 71.4% | 36.9% | 57.1 | 77.8% | 71.3% | 82.3% | 60.6% | –
7 | CCN1CCN(c2nc(NCCNc3ccnc4cc(Cl)ccc34)c3ccccc3n2)CC1 | 69 | 42.3 | 24.9 | – | 32.7 | 18 | – | 4.75% (active) | -60.6% (active) | 33.9 | – | -78% (active) | -73% (active) | -39% (active) | 27.2 | -41.9% (active) | -71.2% (active) | 57.9% | -76.6% (active) | 27.2
8 | O=C1NC(=S)N[C@H]1CC(=O)n1cnc2ccccc21 | 92.3 | 105 | 93 | 104 | 96.1 | 98.4 | – | 102% | 111% | 109 | 114 | 98.2% | 101% | 99.7% | 100 | 100% | 99% | 116% | 96.8% | –
